Measured values reported in PubChem BioAssay AID1069 (NMMLSC, 2008).
Active and inactive are the calls of the source.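 The calls were made as follows: active = high combined rank on largest and smallest cell-count-weighted shift across three tests, rank score above 45, floors 50 and 25 (some results past the limit were not filed as active); inactive = the rest.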

Assay: LNCaP granularity increase inducers, single-point recheck – cell-based, side scatter shift, flow cytometry, confirmation (AID 1069);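 also: LNCaP human prostate cancer cells in low-serum medium with charcoal-stripped FBS; percent of cells with raised granularity gated so DMSO controls show 10%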
Settings: LNCaP differentiation, 4 d, stronger effect = higher value

SMILES	side scatter shift (at 100 µM)	side scatter shift (side scatter shift, at 10 µM)
Cc1cccc(-c2nc(CN3CCCC(C(=O)NC4CCCC4)C3)c(C)o2)c1 (configuration not stated)	13.8% (inactive)	8.5%
COc1ccc(Nc2nc(N)nc(CN3CCC(Cc4ccccc4)CC3)n2)cc1	16.7% (inactive)	33.3%
CC(=O)Nc1cc(C(=O)N2CCOCC2)ccc1S(=O)(=O)c1ccc(C)cc1	11.4% (inactive)	2.95%
CCOC(=O)N1CCC(NC(=O)C2CCCN(Cc3nc(-c4cccc(Cl)c4)oc3C)C2)CC1 (configuration not stated)	21.2% (inactive)	5.35%
O=C(C1CCN(S(=O)(=O)c2cccc3nsnc23)CC1)N1CC=C(c2ccccc2)CC1	25.9% (inactive)	9.3%
Cc1cc(NC(=O)CSc2nnc(C3CC3)n2C)no1	11.6% (inactive)	9.3%
Cc1oc(-c2ccc(Cl)cc2)nc1CN1CCC(C(=O)NCc2cccnc2)CC1	30% (inactive)	5.8%
COc1ccc(Cc2n[nH]c(=O)c3ccccc23)cc1OC	5.3% (inactive)	5.7%
O=C(CCCCCn1c(=O)[nH]c2ccccc2c1=O)NCCCN1CCN(c2ccccc2F)CC1	27.8% (inactive)	3%
CCc1nn(C(C)C(=O)N2CCc3ccccc3C2)c(=O)c2cc3occc3n12 (configuration not stated)	5.5% (inactive)	2.8%
Cc1cc(=O)n2nc(N3CCCC(C(=O)NCCCN4CCc5ccccc5C4)C3)sc2n1 (configuration not stated)	17.4% (inactive)	9.3%
CN(C(=O)c1ccccn1)c1nnc(-c2cccnc2)s1	8.3% (inactive)	2.1%
COc1ccc(-n2c(C)nc3c(cnn3-c3ccc(Cl)cc3)c2=O)cc1	4.4% (inactive)	5.6%
Cc1cccc(N2CCN(C(=O)CCNC(=O)Cn3ccc4ccccc4c3=O)CC2)c1C	0% (inactive)	2%
COC(=O)c1[nH]c2c(c1C)C(=O)CCC2	7.2% (inactive)	3.6%
CCOc1ccccc1NC(=O)CCC(=O)O	6.7% (inactive)	6.85%
CCOc1ccc(C(=O)Nc2ccc(Cl)cn2)cc1Cl	22% (inactive)	2.75%
CCc1ccc(NC(=O)NCCN2CCc3ccccc3C2)cc1	0% (inactive)	8.75%

SMILES	side scatter shift (at 100 µM)	side scatter shift (side scatter shift, at 10 µM)
O=C(CCNC(=O)Cn1ccc2ccccc2c1=O)NCCCN1CCN(c2ccc(F)cc2)CC1	21.8% (inactive)	7.25%
COc1cc(C2C3=C(Nc4ncnn42)c2ccccc2CC3)cc(OC)c1OC (configuration not stated)	11.2% (inactive)	4.5%
O=C(NCCCN1CCN(c2ccccc2F)CC1)C1CCN(S(=O)(=O)c2cccs2)CC1	22.7% (inactive)	3.7%
Cc1cccc(OCCn2c(=O)n(C)c3ccccc32)c1	26.7% (inactive)	4.5%
O=C(Nc1c(C(=O)N2CCOCC2)cnn1-c1ccccc1)c1ccco1	7.5% (inactive)	5.15%
Cc1ccc(C)c(N2CCN(CCCNC(=O)Cn3cc4c(n3)CCCCC4)CC2)c1	0% (inactive)	7.55%
Cc1ccc2c(c1)-c1c(cnn1CC(=O)Nc1ccccc1N1CCN(C)CC1)CO2	9.6% (active)	38%
C=CCn1cc(C(=O)N2CCN(C)CC2)c(=O)c2cc(S(=O)(=O)N3CCCC3)ccc21	8.9% (inactive)	1.6%
O=C(NCCCN1CCN(c2ccccc2F)CC1)C1CCCN(S(=O)(=O)c2cnc[nH]2)C1 (configuration not stated)	7.3% (inactive)	4.1%
CCN1CCN(C(c2cccs2)C(C)NS(=O)(=O)c2ccc(Br)cc2)CC1 (configuration not stated)	82.4% (inactive)	17.8%
Cc1ccc(C)c(N2CCN(C(=O)CCNC(=O)Cn3ccc4ccccc4c3=O)CC2)c1	25% (inactive)	10%
Cc1ccc(CNc2nc3ccccc3n3nnnc23)cc1	33.1% (inactive)	7%
COc1ccc(CCNC(=O)C2CCCN(Cc3nc(-c4cccc(Cl)c4)oc3C)C2)cc1OC (configuration not stated)	28.6% (inactive)	3.85%
Cn1c(=O)n(C)c2cc(CN3C(=O)OC(C)(C)C3(C)O)ccc21 (configuration not stated)	7.1% (inactive)	2.45%
COc1ccc2cc3cc(C(=O)Nc4ccccc4N4CCN(C)CC4)oc3nc2c1	68.3% (active)	42.7%
Cc1oc(-c2cccc(Cl)c2)nc1CN1CCC(C(=O)NCc2ccco2)CC1	35% (inactive)	6.2%
CCOC(=O)N1CCC(NC(=O)c2cc3c(-c4ccc(OC)c(OC)c4)nn(C)c3s2)CC1	16.6% (inactive)	3.9%
Cc1oc(-c2cccc(Cl)c2)nc1CN1CCCC(C(=O)NCCCN2CCOCC2)C1 (configuration not stated)	27.3% (inactive)	23.6%
